Screening results deposited in PubChem by Center for Chemical Genomics, University of Michigan.
Only a selection was taken, and hits are over-represented in it overall.
Dicer inh = inhibitors of Dicer pre-microRNA processing, primary screen, biochemical, cat-ELCCA, chemiluminescence. Endoribonuclease Dicer (Homo sapiens), Q9UPY3. cat-ELCCA pre-miR-21 Dicer processing; hits give high values. z-score at 25 µM. 47,000 tested, 6% active. AID 1347074, 2019; in the data active = z-score above about 3, passing the limit was not always enough;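 note: higher signal means more uncleaved substrate so more Dicer inhibition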
Target sequence (Q9UPY3 whole entry, looked up): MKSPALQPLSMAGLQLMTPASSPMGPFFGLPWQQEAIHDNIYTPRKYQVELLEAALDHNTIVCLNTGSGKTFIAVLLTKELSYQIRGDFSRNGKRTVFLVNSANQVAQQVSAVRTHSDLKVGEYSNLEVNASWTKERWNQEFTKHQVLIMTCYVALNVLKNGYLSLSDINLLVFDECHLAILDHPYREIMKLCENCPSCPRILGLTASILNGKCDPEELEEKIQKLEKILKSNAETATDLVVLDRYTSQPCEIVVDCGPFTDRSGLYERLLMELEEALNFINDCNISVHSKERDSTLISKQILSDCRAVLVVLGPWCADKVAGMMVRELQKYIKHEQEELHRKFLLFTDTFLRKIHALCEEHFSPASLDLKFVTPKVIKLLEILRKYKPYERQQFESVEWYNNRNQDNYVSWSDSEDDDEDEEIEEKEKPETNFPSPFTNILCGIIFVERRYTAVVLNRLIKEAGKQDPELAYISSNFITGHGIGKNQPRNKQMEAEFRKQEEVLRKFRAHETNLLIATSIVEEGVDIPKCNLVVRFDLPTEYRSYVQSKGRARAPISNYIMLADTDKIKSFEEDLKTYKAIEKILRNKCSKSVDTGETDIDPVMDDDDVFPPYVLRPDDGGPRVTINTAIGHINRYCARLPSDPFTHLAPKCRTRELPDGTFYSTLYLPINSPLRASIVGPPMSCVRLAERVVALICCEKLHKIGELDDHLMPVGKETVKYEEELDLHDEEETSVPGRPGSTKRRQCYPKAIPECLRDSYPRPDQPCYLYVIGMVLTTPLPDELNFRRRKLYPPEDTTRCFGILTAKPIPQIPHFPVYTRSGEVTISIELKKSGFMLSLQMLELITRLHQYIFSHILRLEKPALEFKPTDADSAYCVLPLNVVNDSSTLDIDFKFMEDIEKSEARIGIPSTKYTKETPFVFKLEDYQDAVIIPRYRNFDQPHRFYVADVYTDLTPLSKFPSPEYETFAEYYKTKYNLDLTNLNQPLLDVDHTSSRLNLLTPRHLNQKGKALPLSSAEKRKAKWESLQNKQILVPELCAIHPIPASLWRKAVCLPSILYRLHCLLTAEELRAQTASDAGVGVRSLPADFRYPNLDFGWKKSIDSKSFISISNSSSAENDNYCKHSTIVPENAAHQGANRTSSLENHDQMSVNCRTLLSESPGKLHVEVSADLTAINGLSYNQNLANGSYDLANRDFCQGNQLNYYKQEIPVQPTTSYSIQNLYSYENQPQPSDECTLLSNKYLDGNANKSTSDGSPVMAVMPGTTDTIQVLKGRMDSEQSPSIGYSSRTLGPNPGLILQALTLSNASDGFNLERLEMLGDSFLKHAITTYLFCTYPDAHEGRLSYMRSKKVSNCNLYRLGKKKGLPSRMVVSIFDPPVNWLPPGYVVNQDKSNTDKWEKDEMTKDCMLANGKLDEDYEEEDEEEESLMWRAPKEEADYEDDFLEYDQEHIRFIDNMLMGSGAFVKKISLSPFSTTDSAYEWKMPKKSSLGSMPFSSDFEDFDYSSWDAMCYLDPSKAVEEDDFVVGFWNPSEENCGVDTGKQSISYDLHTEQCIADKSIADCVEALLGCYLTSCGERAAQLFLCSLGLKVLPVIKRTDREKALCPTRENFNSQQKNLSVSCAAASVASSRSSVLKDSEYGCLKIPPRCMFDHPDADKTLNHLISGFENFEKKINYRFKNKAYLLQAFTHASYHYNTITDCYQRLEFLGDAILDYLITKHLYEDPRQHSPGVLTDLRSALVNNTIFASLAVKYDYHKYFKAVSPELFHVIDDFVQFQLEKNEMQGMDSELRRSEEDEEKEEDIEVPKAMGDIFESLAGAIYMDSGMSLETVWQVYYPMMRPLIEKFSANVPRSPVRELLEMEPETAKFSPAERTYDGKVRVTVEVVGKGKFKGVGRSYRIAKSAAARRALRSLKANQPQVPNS
Large screens that a line does not name were inactive.

C=CCOC(=O)C1=C(C)NC2=C(C(=O)CC(C)(C)C2)C1c1ccc(OCc2ccccc2)c(OC)c1 (centres undefined)	none
CCOC(=O)c1sc(NC(=O)c2ccco2)nc1C	none
COc1ccc(C2Nc3ccc(C)cc3-c3cc(C)nn32)cc1OC (centres undefined)	none
Oc1ccc(Cl)cc1C1=Nc2ccccc2N=C(c2ccco2)C1	Dicer inh 3
O=C(CSc1nc2c(c(C(F)(F)F)n1)CCc1ccccc1-2)Nc1cccnc1	none
Cc1cc2ncc(-c3ccnc(SCc4c(Cl)cccc4Cl)n3)c(C)n2n1	Dicer inh 24
CCSc1sc(C(=O)OC)c(-c2ccc(Cl)cc2)c1C#N	none
CC1C/C(=N\Nc2ccc(I)cc2)c2cc(Cl)ccc2S1(=O)=O (centres undefined)	Dicer inh 4
CCOC(=O)COc1ccc(C)cc1C(=O)c1ccn2nc(-c3ccc(OC)cc3)cc2n1	none
CCOC(=O)c1cc(-c2ccccc2)n(-c2ccc(N3CCOCC3)cc2)c1C	Dicer inh 4.3
CCS(=O)(=O)N1CCN(c2nc(-c3ccccc3)ns2)CC1	none
O=C(CSc1nc2ccccc2nc1N1CCCC1)N1CCCC1	none
CNc1ncnc(NNC(=O)Nc2ccc(Cl)cc2)c1[N+](=O)[O-]	Dicer inh 4.5
c1ccc(-n2cnc3cc(NCc4ccccn4)ccc32)cc1	none
Cc1ccc(S(=O)(=O)Nc2ccc(N(C)C)cc2)cc1	Dicer inh 3.8
COc1ccc(CNCc2ccc(SC)cc2)cc1	Dicer inh 3.9
O=c1[nH]c2c(cnn2-c2ccccc2)c(=O)n1-c1ccc(Cl)c(Cl)c1	none
Cc1cc(C)c(CSCCNC2=CC(=O)CC(c3ccc(Cl)cc3)C2)c(C)c1 (centres undefined)	none
COc1ccc(C2Oc3ccccc3C3CC(c4cc(OC)ccc4O)=NN32)c(OC)c1 (centres undefined)	none
CCOC(=O)c1c[nH]c2c(C(=O)OCC)cccc2c1=O	none
CC(C)OC(=O)Nc1ccc(Cl)cc1	none
O=C(Oc1cc(=O)n2c3c(cccc13)CCC2)c1ccccc1	none
CCOC(=O)c1c(NC(=O)c2ccc3c(c2)OCO3)sc(C(=O)NC2CCCC2)c1C	none
Cc1cccn2cc(-c3ccc(NS(=O)(=O)c4ccccc4)cc3)nc12	none
CC(C)(C)c1csc(NNC(=O)c2ccc(Cl)cc2)n1	none
CCCCN1Cc2c(n(Cc3ccccc3)c3cc(-c4ccccc4)nn3c2=O)C1=O	none
Cc1cc(Br)ccc1S(=O)(=O)Nc1ccnn1C	none
COCCCN1C(=O)C(=O)/C(=C(\O)c2ccc(Cl)cc2)C12C(=O)N(C)c1ccccc12 (centres undefined)	none
CN1CCN(/C=N/c2ncc(C(F)(F)F)cc2Cl)CC1	none
O=C(O)c1c(F)cccc1I	none
COc1cc2c(cc1OC)C(c1ccc(F)cc1)C1=C(CC(C)(C)CC1=O)N2 (centres undefined)	none
Nc1c(NCc2ccccc2)c(=O)c1=O	Dicer inh 3.3
Cn1cc(Cl)c(/C=C(\C#N)S(=O)(=O)c2ccccc2)n1	none
COC(=O)c1ccc(CSc2ccccc2NC(=S)Nc2cccc(C(F)(F)F)c2)o1	Dicer inh 4.4
CC(=O)NC(=S)NNC(=O)c1cccc([N+](=O)[O-])c1	none
Cc1cc(-c2nnc(SC3CCOC3=O)o2)no1 (centres undefined)	none
O=C(O)c1cccc2cccc(Sc3cccc4ccccc34)c12	none
CC(=O)Oc1ccccc1/C(=C/C=C(c1ccccc1)c1ccccc1)N1CCOCC1	Dicer inh 4.3
COc1cccc(OC)c1-c1nn(-c2ccc(C(F)(F)F)cn2)c(=O)o1	none
COC(OC)c1nc(SCC(=O)Nc2cccc(Cl)c2)ncc1C(=O)O	none
CC(C)(ONC(=O)Nc1ccccc1Cl)C(=O)O	none
CC(C)c1nc2sc3c(NCCCN(C)C)ncnc3c2c2c1CCCC2	none
O=S(=O)(Nc1ncccn1)c1ccc(F)cc1	none
CCCCC(=O)N(c1ccc2oc(=O)sc2c1)S(=O)(=O)c1ccc(OCC)cc1	none
O=S(=O)(c1ccc(NC(=S)NC2CCCC2)cc1)N1CCCCC1	none
O=C(O)CCCN1Cc2ccccc2C1	none
Cc1ccc(CNCc2ccc3c(c2)OCO3)s1	none
COc1cccc(OC)c1/C=N/Nc1ccc([N+](=O)[O-])cn1	none
CCOC(=O)[C@@H]1CSC2C3SC[C@@H](C(=O)OCC)N3CCN21 (some centres undefined)	none
O=C(CCSc1nc(-c2ccco2)cc(C(F)(F)F)n1)Nc1ccccc1	none
Cc1c(N=CN(C(=O)C2CCCCC2)c2cccc([N+](=O)[O-])c2C)cccc1[N+](=O)[O-]	none
Cc1cc2c3c(c1)c(OS(=O)(=O)c1cc([N+](=O)[O-])ccc1C)c(-c1ccccc1)c(=O)n3CCC2	none
Cc1cc(C)c2c(N)c(S(=O)(=O)Cc3ccccc3)sc2n1	Dicer inh 4.1
CCCOc1ccc(C2c3c(oc4ccccc4c3=O)C(=O)N2c2ccc(C)cn2)cc1OCC (centres undefined)	none
Cc1n[nH]c(C)c1Sc1ccc(Cl)cc1	none
Cc1cc(C(C)(C)C)cc(S(=O)(=O)Nc2ccc(O)c(Sc3ncn[nH]3)c2)c1C	none
CC(Oc1ccc(Cl)cc1Cl)c1n[nH]c(=S)n1-c1ccccc1 (centres undefined)	none
CCOC(=O)C(NC(=O)c1ccccc1Cl)(Nc1cc(C)ccn1)C(F)(F)F (centres undefined)	none
Cc1[nH]c2ccccc2c1C(=O)CSc1nccn1C	none
